What follows are sequences tested against ATP10B (assay: pooled miR-30 sensor sort-seq; sequence = guide strand). Details: shRNA.
Note: reference of the scale not given here.

Row | Sequence | sensor-assay potency score (higher = more potent)
1 | TTGAAGAATATCATCTGCCAGT | -0.482
2 | TCGCTTAGCATTTTCTTGGTGA | 0.0526
3 | TTGACTATCATACTCTTCTGGA | 0.0435
4 | TTTATCTGGAGTTACATCTTTT | -0.334
5 | TTCTTGGTGAGAATACTCGCTG | -0.605
6 | TTTATTGCTTTATCAAAGCGGT | -0.352
7 | TTGGTGTAGACAACAATCTCGC | -0.19
8 | TAAGGTGAGTTGATTCTCCAGA | 0.552
9 | TTGATGGTGACCCTCTGCCTGG | -1.45
10 | TTTGTCTCTCCATCCAAGCTGG | -0.607
11 | TAACATGGTGATTTCTCTGTGG | 0.162

Each sequence was assayed against ATP13A3 in the same assay as above. Details: shRNA.

Row | Sequence | sensor-assay potency score (higher = more potent)
12 | TAGATTTTGGACTTGAAACTGG | -0.128
13 | TTCATCAGTAGTCCTCAGCAGC | -0.704
14 | TTCGGTTTCATTGTCTACGTGT | 0.717
15 | TAAAGCTTTAGCTTCTGTGGTT | -0.122
16 | TTAATTGCAGCTCTGACACAGG | 0.0379
17 | TAGACATAGATTTTGGACTTGA | -0.0415
18 | TTGACGTACAAGAAACACCTTC | 0.452
19 | TATAACACTGAACAGCTGGAAA | -0.978
20 | TTCTTCAGTTGCTTCTTCCAGA | -0.0869
21 | TTGACATGATCCATTCTCCTTA | -0.0274

What follows are sequences tested against ATP2B3 in the same assay as above. Details: shRNA.

Row | Sequence | sensor-assay potency score (higher = more potent)
22 | TTGTAAAGCTTGTCTTCCGGGA | -0.394
23 | TTTTCTTGACAGAGTAAGCTAA | -0.151
24 | TTGCTGTTCAAGATGTTGGTGC | 0.726
25 | AAAAAAAACAACTACAACCTTG | -0.501
26 | TTTATGAACTGAACACAGTTGA | 0.503
27 | TTAAACAAGGACATCAGGGAAC | -0.472
28 | TTGTCGGTGGGAGACGACCGGG | -1.43
29 | TTAGGCAACTTTATACAGCAGC | -0.477
30 | TTTTTCAAGAGGATCTCTGAGG | -0.749
31 | TTTTTTTGCATGAAGATGCTGA | 0.145
32 | TGAAACTGCAGGAACTTGGAGA | 0.195
33 | TTTGTAAAGCTTGTCTTCCGGG | -0.371
34 | TTCTTTTGAACTCTTGGCCCTG | -0.519
35 | TAAAACATATTTATGAACTGAA | -0.383
36 | TATTGTACATAGACCGGCGTGC | 0.677
37 | TTGAAGAACACAAAGACCCTCA | 0.724
38 | TTTCTTGACAGAGTAAGCTAAG | -0.513
39 | TTGACCAGAAAGATATTCTTGC | 0.31
40 | AAAACAACTACAACCTTGCTAC | -0.0751
